# From PubChem BioAssay (NCATS)
# Entries with a potency or affinity are not part of this list. Active and inactive are the calls of the source. Calls come from the whole dose curve.
# Conditions: Ebola virus entry assay, green fluorescence channel
row,Structure (SMILES),outcome
1,CN/C(=C\[N+](=O)[O-])NCCSCc1csc(CN(C)C)n1,inactive
2,CCCCC[C@H](O)/C=C/[C@@H]1[C@H]2C/C(=C/CCCC(=O)O)O[C@H]2C[C@H]1O,inactive
3,COCC1=C(C(=O)OC(C)OC(=O)OC(C)C)N2C(=O)[C@@H](NC(=O)/C(=N\OC)c3csc(N)n3)[C@H]2SC1 (stereo partly drawn),inactive
4,N#Cc1ccc(C(c2ccc(C#N)cc2)n2cncn2)cc1,inactive
5,C=CC1=C(C(=O)O)N2C(=O)[C@@H](NC(=O)/C(=N\O)c3csc(N)n3)[C@H]2SC1 (stereo in doubt),inactive
6,CN1C(=O)C(O)N=C(c2ccccc2)c2cc(Cl)ccc21 (stereo not drawn),inactive
7,C[C@@H]1O[C@@H](O[C@H]2CC[C@@]3(C)[C@H](CC[C@@H]4[C@H]3C[C@@H](O)[C@]3(C)[C@@H](C5=CC(=O)OC5)CC[C@]43O)C2)C[C@H](O)[C@@H]1O[C@H]1C[C@H](O)[C@H](O[C@H]2C[C@H](O)[C@@H](O)[C@@H](C)O2)[C@H](C)O1 (stereo in doubt),inactive
8,CC(C)CN(C[C@@H](O)[C@H](Cc1ccccc1)NC(=O)O[C@H]1CO[C@H]2OCC[C@H]21)S(=O)(=O)c1ccc(N)cc1,inactive
9,S=P(N1CC1)(N1CC1)N1CC1,inactive
10,CC(C)(C)NC[C@H](O)COc1ccccc1C1CCCC1,inactive
11,CC(CCc1ccc(O)cc1)NCCc1ccc(O)c(O)c1 (stereo not drawn),inactive
12,Clc1ccc2c(c1)C(c1ccccc1)=NCc1nncn1-2,inactive
13,C[C@@H]1[C@H](O)[C@@H](C)/C=C/C=C\C=C\C=C\C=C\C=C\C=C\[C@H](O[C@@H]2O[C@H](C)[C@@H](O)[C@H](N)[C@@H]2O)C[C@@H]2O[C@](O)(C[C@@H](O)C[C@@H](O)[C@H](O)CC[C@@H](O)C[C@@H](O)CC(=O)O[C@H]1C)C[C@H](O)[C@H]2C(=O)O (stereo in doubt),inactive
